# Screens (PubChem BioAssay)
# TDP43 rescue: rescues yeast growth from TDP-43 toxicity | 410,000 compounds, 1.8% hits | TDP-43 expressing yeast growth rescue, BacTiter-Glo, 24 h | Potency, µM (top dose mostly 46.1 µM), inactives show at the top dose growth rescue (activation), usual class: activators | AID 652104; also: % of control where 0% means no effect; nearly all actives have a fitted effect of over 50% in size
#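 Yeast expressing TDP-43 (pregrown in raffinose, seeded at OD600=0.02 in galactose medium) exposed to compounds 24 hr at 30 deg C. Growth read by BacTiter-Glo luminescence; rescue of toxicity appears as increased signal.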
# Mito fusion yeast: blocks mitochondrial division or promotes mitochondrial fusion | S. cerevisiae fusion-defective mutant growth rescue, CellTiterGlo 48 h | Potency, µM (series often up to 46.1 µM), inactives show at the top dose growth rescue (activation), most hits filed as activators | 320,000 compounds, 0.23% hits; also: % of control where 0% means no effect; nearly all actives have a fitted effect of over 45% in size
#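 S. cerevisiae fusion-defective temperature-sensitive mutants (e.g. fzo1-1, mgm1-5) grown 48 h at 37C in YPEG (ethanol/glycerol non-fermentable) medium with 23 nl compound per well; growth rescue read as CellTiterGlo luminescence.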
# aSyn rescue: inhibitors of alpha-synuclein toxicity in yeast | Yeast expressing alpha-synuclein, growth rescue, BacTiter-Glo, 24 h | Potency, µM (top dose mostly 46.1 µM), inactives show top-dose growth rescue (activation), actives largely listed as activators | 370,000 compounds, 0.14% hits | AID 652106; also: % of control where 0% means no effect; nearly all actives have a fitted effect of over 65% in size
#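 Galactose-induced alpha-syn yeast (OD600=0.02, raffinose-pregrown) + pinned cpd, 24 hr, 30 deg C; growth by BacTiter-Glo luminescence. Growth restoration scores as activation.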
# FUS suppressor: FUS proteinopathy suppression in yeast; S. cerevisiae FUS-expressing, growth rescue, OD600, 24 h; Potency, µM (series often up to 76.6 µM), actives largely listed as activators; 390,000 compounds, 0.24% hits;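 also: plate controls were DMSO vehicle for no effect and reference control for full effect; nearly all actives have a fitted effect of over 55% in size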
#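 Galactose (2%) drives FUS expression in yeast precultured in raffinose; seeding density OD 0.005. Test compounds incubated 24hr at 30C and 99% humidity before absorbance at 600 nm was measured.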
# Abeta yeast res: compounds reversing amyloid beta toxicity in yeast. yeast expressing A-beta42, growth rescue, OD600, 48 h; response scale: 0% DMSO, 100% iron-clioquinol control. Potency, µM (doses to about 46.1 µM), most hits filed as activators. 410,000 compounds, 0.063% hits; also: nearly all actives have a fitted effect of over 55% in size
#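 Yeast growth medium received pinned compounds, then yeast cells expressing toxic A-beta were added; plates incubated at 30 C for 48 hr. Growth read as absorbance at 600 nm, normalized to DMSO and equimolar FeCl3 plus clioquinol controls.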
# * = called active by the depositor; i = inactive; ? = inconclusive; . = no result shown; ! = not confirmed by another sample; [ ] = another dose, or the depositor's remark. An excerpt weighted towards active compounds, which were near 2.2% of everything screened. Calls follow the shape of the dose curve; as a rule, active = well fitted curve in the direction sought with a large enough effect; inconclusive = small, poorly fitted or top-dose-only effect, or another doubt; inactive = no such curve, though single readings can be large; an effect the other way counts as inactive or inconclusive. Potency is read from the fitted curve at half-maximal effect.
SMILES,TDP43 rescue,Mito fusion yeast,aSyn rescue,FUS suppressor,Abeta yeast res
O=C1c2ccccc2C(=O)c2c1cccc2-n1nnc2ccccc21,-14.2%,1.1%,2.0%,i,i
CC1=Nc2cc(C(=O)NC3CCCC3)ccc2Sc2ccc(Br)cc21,4.1%,.,.,i,i
COc1ccc(Oc2c(O)c3ccccc3n(C)c2=O)cc1,19.7%,?,6.8%,i,i
O=C(NCc1ccccc1)C1Cc2c(-c3ccc4c(c3)OCO4)ccnc2O1 (stereo not drawn),35.5µM*,.,2.7%,i,i
COc1ccccc1C(=O)COC(=O)c1cc([N+](=O)[O-])ccc1N1CCOCC1,11.2µM*,-28.0%,12.1%,i,i
Cc1ccc(Nc2nc(N3CCOCC3)nc(N3CCOCC3)n2)cc1C,12.6µM*,-52.2%,7.9%,i,?
CCc1ccc(OC(C)C(=O)N2CCC(c3nc4ccccc4s3)CC2)cc1 (stereo not drawn),15.8µM*,.,.,?,i
COc1ccc(CC(=O)N2CCN=C2SCc2ccc([N+](=O)[O-])cc2)cc1,7.94µM*,-9.1%,-8.7%,i,i
CC1=C(C#N)C(NC(=O)c2ccccc2Cl)(C(F)(F)F)C(=O)N1 (stereo not drawn),-2.0%,0.4%,0.8%,i,i
CCCCCCCCNC(=O)C1CSCCS(=O)(=O)N1Cc1ccc(OC)cc1 (stereo not drawn),.,.,.,i,.
CC(CCc1ccccc1)NC(=O)/C=C/c1ccc(F)cc1 (stereo not drawn),.,11.2µM*,.,.,.
O=C(CN1C2CCCC1CC(NC(=O)c1ccccc1)C2)NC1CC1 (stereo not drawn),0.0%,-2.0%,0.9%,i,i
Cc1ccc(CN2C(=O)c3ccccc3Sc3ccc(C(=O)NCc4ccco4)cc32)cc1,22.3%,.,.,10µM*,i
CC[N+]1(CC(=O)c2cccs2)CCCCC1,.,.,-9.5%,.,.
CCOC(=O)Cc1nc(N2CCN(C(=O)C3CCCO3)CC2)c2c(C)c(C(=O)OCC)sc2n1 (stereo not drawn),.,.,.,i,.
CCOc1ccccc1C(=O)Nc1cccc2ccc(C)nc12,20µM*,.,.,i,i
ON=C(CCc1ccccc1)c1ccccc1,15.8µM*,.,12.2%,i,i
Cc1ccc(CSCC(=O)Nc2ccc3c(c2)OCO3)cc1,26.5%,5.0%,4.8%,i,i
CC1(C(=O)Nc2cccc3ccccc23)CCN1C(=O)Cc1ccc(Cl)cc1Cl (stereo not drawn),35.5µM*,.,?,?,i
Cc1c(O)ccc2c1OC(C)(C)CC2,.,.,-5.6%,.,.
Cc1ccc(-c2cc(-c3nnc(SCC(=O)Nc4ccccc4-c4ccccc4)n3N)[nH]n2)cc1,.,.,.,17.8µM*,.
Cc1nc(NC(=O)CCc2ccccc2)sc1C,12.6µM*,-2.1%,1.8%,i,i
COc1ccc(-c2nnc(SC)o2)c(OC)c1,-18.0%[0.397 µM],2.2%,0.8%,i,i
COc1cc(C=C(c2nc3ccccc3s2)c2nc3ccccc3s2)cc(OC)c1O,?,17.8µM*,-5.8%,?,i
Cc1ccc(NC(=O)CC2Sc3ccccc3NC2=O)c(C)c1 (stereo not drawn),4.5%,.,.,i,i
SMILES,TDP43 rescue,Mito fusion yeast,aSyn rescue,FUS suppressor,Abeta yeast res
Cc1c(C(=O)Nc2ccccc2)cnn1-c1ccccc1,0.0%,.,0.0%,i,i
CCC(C)NC(=O)[C@H](CSCc1ccccc1)N1Cc2ccccc2C1=O (stereo partly drawn),13.4%,17.7%,-0.3%,i,?
CCOc1ccc(C(=O)CC(NCc2cccs2)C(=O)O)cc1 (stereo not drawn),-15.8%,-1.7%,11.2µM*,i,i
COc1ccc(-c2noc(CSc3nc(N)cc(=O)[nH]3)n2)cc1,4.3%,4.1%,1.8%,i,i
COc1ccc(C(=O)N=c2sc3c(C)ccc(OC)c3n2C)cc1,?,0.8%,-6.8%,i,i
CCn1cc2nc(SCC(=O)Nc3cc(OC)cc(OC)c3)n(Cc3ccc(Cl)cc3)c(=O)c2n1,3.5%,.,.,22.4µM*,i
